About 83,000 compounds went through this panel and 20% of them were active in at least one assay; those are over-represented in the sample as a whole.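 Compound tested at a single concentration for 48 hours in 96-well plates; a percent growth value below 10 was scored as active.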 Calls of active or inactive are those of the source.
The compounds below were run on NCI-H23 lung (assay: NCI-60 one-dose screen, 48 h (100 = growth as untreated, 0 = no growth, -100 = all killed)). Settings: 10 µM unless noted.
Description: Growth inhibition of the NCI-H23 human Non-Small Cell Lung tumor cell line is measured as a screen for anti-cancer activity. Cells are grown in 96 well plates and exposed to the test compound for 48 hours. Compounds are tested at a single concentration, which is 10^-5 M for most compounds. The reported endpoint is percent growth (GI% or GIPRCNT), where numbers from 0 - 100% represent growth inhibition, and numbers from -100% - 0 represent cell death. For example, a value of 40 represents 60% growth inhibition. A value of 0 means no net growth occurred over the course of the experiment. A value of -40 indicates 40% of cells at the beginning of the experiment died by the end of the experiment. A value of -100 means all cells are dead at the end of the experiment.
NCI-60 Human Tumor Cell Lines Screen was performed using the standard one-dose NCI protocol, which is described in more detail at https://dtp.cancer.gov/discovery_development/nci-60/default.htm.
Compounds with GIPRCNT values below 10 were considered active. Activity score was based on GIPRCNT using the following formula: […]
Score is 0 for GIPRCNT values of 100 or above, 50 for GIPRCNT values of 0, and 100 for GIPRCNT values of -100.

Row | SMILES | growth
1 | Cc1ccccc1NC(=O)CN(C)C | 95.7% (inactive)
2 | CCOC(=O)c1ccc(NC(=O)CCCN(CC)CC)cc1 | 95.4% (inactive)
3 | CC(C)(C)N1CC(OC(N)=O)C1 | 91.2% (inactive)
4 | CCn1c(Sc2nnc(Nc3ccccc3)s2)nc2c1c(=O)n(C)c(=O)n2C | 88.2% (inactive)
5 | NS(=O)(=O)Oc1ccc(-c2sc3cc(O)ccc3c2C(=O)c2ccc(OCCN3CCCCC3)cc2)cc1 | 88% (inactive)
6 | CCCCCCCC/C=C/CCCCCCCC1=NCC[N+]1(CCO)CCO | 67.9% (inactive)
7 | O=C(/C=C/C12c3ccccc3C(c3ccccc31)C1C(=O)N(c3ccc(Cl)cc3)C(=O)C12)c1ccccn1 (stereo not given) | -22.6% (active)
8 | CCCN1CCN(c2ccc3nc(-c4ccc5nc(-c6ccc(OCC)c(OCC)c6)[nH]c5c4)[nH]c3c2)CC1 | -53.3% (active)
9 | Clc1ccc(/C=N\N=c2\scc(-c3ccc(Cl)cc3)n2/N=C/c2ccc(Cl)cc2)cc1 | 94.4% (inactive)
10 | CC[C@]1(O)C[C@H]2CN(CCc3c([nH]c4ccccc34)[C@@](C(=O)OC)(c3cc4c(cc3OC)N(C=O)[C@H]3[C@@](O)(C(=O)OC)[C@H](OC(C)=O)[C@]5(CC)C=CCN6CC[C@]43[C@@H]65)C2)C1 | 290% (inactive)
11 | CCOC(=O)c1sc2ccc(NCc3nc[nH]c3C)cc2c1NC(=O)c1cc(OC)c(OC)c(OC)c1 | 85.7% (inactive)
12 | COc1ccc(-n2nnc(C(=O)NCCc3c[nH]c4ccc(F)cc34)c2C)cc1 | 98.5% (inactive)
13 | COc1cc(-c2ccc(-c3ccc(C(=N)N)nc3)s2)cc(OC)c1OC | 72.2% (inactive)
14 | CCCCS(=O)(=O)Oc1ccc(-c2nc(C)c(C(=O)OCC)s2)cc1C=O | 84% (inactive)
15 | O=C(Nc1ccccn1)[C@H](O)[C@@H](O)C(=O)N1CCOCC1 | 106% (inactive)
16 | Clc1cnc(Nc2ccc(OCCN3CCCC3)cc2)nc1NCc1ccco1 | 10.2% (inactive)
17 | Cc1nc2ccc(C(=O)NCc3cc(C(=O)O)c(C)o3)cc2nc1C | 101% (inactive)
18 | Cc1cc(=O)c2cc3nc(-c4cccnc4)oc3c(Br)c2o1 | 90% (inactive)
19 | Clc1ccc(-c2nnc(-c3ccco3)o2)cc1 | 91.9% (inactive)
20 | N=C(N)c1ccc(-c2ccc(-c3ccc(Cl)cc3Cl)o2)nc1 | 78% (inactive)

Row | SMILES | growth
21 | Cc1c(C)c2c(c(C)c1NC(=O)/C=C\C(=O)O)CCC(C)(CCCC(C)CCCC(C)CCCC(C)C)O2 (stereo not given) | 60.8% (inactive)
22 | CCCCOc1ccc(NC(=O)n2nc(N=NN(C)C)c3ccc(Cl)cc32)cc1 | 94.2% (inactive)
23 | Cc1cc2c(F)c(Oc3ncnc(Nc4ccc(N5C[C@@H](C)N[C@@H](C)C5)cc4)c3C#N)cc(F)c2[nH]1 | 75% (inactive)
24 | CS(=O)(=O)c1ccc(N/N=C/c2c(-c3ccc(S(C)(=O)=O)cc3)[nH]c3ccc(F)cc23)cc1 | 41.6% (inactive)
25 | Cc1nn(-c2ccccc2)c2c1C(c1ccc([N+](=O)[O-])cc1)C(C#N)=C(N)O2 (stereo not given) | 98.4% (inactive)
26 | O=c1[nH]c(NCc2nnnn2-c2ccc(Br)cc2)nc2sc3c(c12)CCCC3 | 97.6% (inactive)
27 | Cc1cc(N2CCCCC2)nc(N(CCNc2ccnc3cc(Cl)ccc23)Cc2ccccn2)n1 | 53.7% (inactive)
28 | CC1(C)N=C(N)N=C(N)N1c1cccc(CN)c1 | 93.2% (inactive)
29 | CCn1c(Sc2nnc(NC(=O)CSC(=S)N3CCCCC3)s2)nc2c1c(=O)n(C)c(=O)n2C | 91.3% (inactive)
30 | O=C1Nc2ccccc2SC1C1SC(=S)N(Cc2ccccc2)C1=O (stereo not given) | 96.5% (inactive)
31 | O=C(O)CC1Sc2ccccc2NC1=O (stereo not given) | 89.1% (inactive)
32 | O=C(CCc1nc(-c2cccc(Cl)c2)no1)Nc1ccccn1 | 89.2% (inactive)
33 | O=C(/C=C/C12c3ccccc3C(c3ccccc31)C1C(=O)N(c3ccccc3)C(=O)C12)c1ccccc1 (stereo not given) | 5.23% (active)
34 | O=C(/C=C/c1ccccc1)c1ccc2ccccc2c1 | 92.1% (inactive)
35 | COc1ccc(-c2nc3ncccn3c2/C=C/C(=O)c2cc(OC)c(OC)c(OC)c2)cc1 | -19.6% (active)
36 | C[C@@H](C[C@H](CCOCc1cccnc1)c1ccccc1)c1cc2ccccc2o1 | 90.7% (inactive)
37 | C[C@@H]1CC[C@@H]2[C@@H]1[C@H](OC(=O)/C=C/c1ccccc1)[C@]1(CCCOCCOCCOCCOC(=O)CCCC[C@@H]3SC[C@@H]4NC(=O)N[C@@H]43)C[C@@H](OC(=O)CO)[C@@]2(C)O1 | 102% (inactive)
38 | CCN(CC)CCCNC(=O)c1ccc(N)cc1 | 101% (inactive)
39 | Fc1ccc(Nc2ccc3cc(OCCCN4CCOCC4)ccc3n2)cc1F | 55.7% (inactive)
40 | COc1ccc(C2CC(c3ccc4ccccc4c3)=NN2c2nc(O)c(C3=c4cc(Cl)ccc4=NC3=O)s2)cc1 (stereo not given) | -40.9% (active)
